SW480 rerep: induces DNA re-replication in SW480 colon adenocarcinoma cells | hit rate 1.8% among 340,000 | SW480 DNA re-replication, Hoechst DNA content imaging, 48 h | Potency, µM (titrated, usually from 46.1 µM), actives largely listed as activators; also: nearly all actives have a fitted effect of over 55% in size
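SW480 cells exposed to compounds for 48 hr at 37 C, 5% CO2, then Hoechst-stained 40 min. Nuclear DNA content imaged by fluorescence scanning (405 nm excitation, 500-530 nm emission); re-replication scored as increased high-intensity nuclei.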
ATXN2 expr inh: reduces ATXN2 reporter expression in HEK-293 cells; HEK-293 ATXN2-luciferase reporter, luminescence, 24 h; Potency, µM (top dose mostly 57 µM), usual class: inhibitors; hit rate 0.72% among 360,000; AID 1745845; also: nearly all actives have a fitted effect of over 55% in size
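ATXN2-luciferase reporter cells (luciferase flanked by upstream and downstream ATXN2 gene portions) were treated 24 h at 37 °C with compounds at up to 57 uM. SteadyGlo luminescence gave expression; GF-AFC fluorescence gave viability.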
S2 tox: viability counter-screen for ATXN expression inhibitors. S2 cells (HEK-293 line with an ATXN2-luciferase reporter) viability, CellTiter-Fluor protease fluorescence, 24 h. Potency, µM (series often up to 56.7 µM), most hits filed as cytotoxic. hit rate 0.49% among 400,000. AID 651635; also: nearly all actives have a fitted effect of over 40% in size
MCF10A rerep: DNA re-replication induction in MCF 10a cells; MCF 10A DNA re-replication, Hoechst nuclear intensity, 48 h; Potency, µM (top dose mostly 46.1 µM), most hits filed as activators; hit rate 2.9% among 350,000; also: nearly all actives have a fitted effect of over 50% in size
IL1B secr inh: inflammasome signaling inhibition, IL-1 beta readout. THP-1 LPS/ATP IL-1B secretion, AlphaLISA, 16 h; stronger effect = lower value. activity change, % at 57.5 µM. hit rate 4.7% among 360,000; in the data active = activity change below about -50%; inconclusive = mostly about -30% to -49%
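Secreted IL-1B measured by AlphaLISA bead assay after 16 h compound exposure of THP-1 cells; compounds (final up to 57.5 uM) added 1 h before LPS (250 ng/mL) and ATP (1.25 mM) stimulation; lower signal means less secretion.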
PINK1 expr mod: modulators of PINK1 expression; Potency, µM (doses to about 76.6 µM), hits mostly activators; AID 624263; hit rate 0.2% among 410,000; PINK1 immunofluorescence, high-content cytometry, 24 h; active = well fitted activation curve with a large enough effect; inconclusive = small, poorly fitted or top-dose-only effect; cell line not stated here; also: nearly all actives have a fitted effect of over 65% in size
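Decision-based qHTS: stable cells, 24 h exposure to five compound concentrations, CCCP as control. Fixed cells stained for PINK1 plus nuclear, mitochondrial and cell markers, cytometer read.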
Hits are given with their value; - = inactive; ? = inconclusive; . = not tested or not shown; [ ] = dose if it differs, or a comment. Sampled rows, rich in hits. Any-hit rate of the full collection: about 7.1%. Unless noted, calls follow the shape of the dose curve; as a rule, active = well fitted curve in the direction sought with a large enough effect; inconclusive = small, poorly fitted or top-dose-only effect, or another doubt; inactive = no such curve, though single readings can be large; an effect the other way counts as inactive or inconclusive.

SMILES | SW480 rerep | ATXN2 expr inh | S2 tox | MCF10A rerep | IL1B secr inh | PINK1 expr mod
COc1ccc(OC)c(C2CC(=O)c3c([nH]c(C(=O)OCC4CCCO4)c3C)C2)c1 (centres undefined) | ? | - | ? | 14.6µM | - | -
Cc1ccc(NC(=S)NNC(=O)c2ccccc2OC(F)F)cc1 | 16µM | - | - | - | - | ?
Cc1ccc2nc3sc(C(=O)NCc4ccco4)c(N)c3cc2c1 | - | - | - | ? | - | ?
COc1ccc2c(-c3ccccc3)cc(SCC(=O)NC3CCS(=O)(=O)C3)nc2c1 (centres undefined) | - | - | - | - | -82.2 | -
O=C1N[C@@H](c2ccccc2)COC(=O)[C@@H](Cc2ccc(F)cc2)CC/C=C/C[C@@H]1CC(=O)N(CCO)Cc1ccccc1 | - | ? | 18µM | - | ? | -
CCOC(=O)/C(C#N)=C/c1ccc(OCC(=O)Nc2ccc(C)c(C)c2)c(OC)c1 | - | - | - | - | - | -
CC1CCN(S(=O)(=O)c2ccc(C(=O)Nc3nnc(-c4ccncc4)o3)cc2)CC1 | 16.4µM | ? | - | ? | - | -
COc1cc(=O)n2c(c1C(=O)NC(C)c1ccco1)CCN(Cc1cc3ccccc3o1)CC2 (centres undefined) | . | . | - | . | . | -
CC(=O)c1cccc(OCC(=O)N(C)CC(=O)Nc2ccc(F)cc2)c1 | - | - | - | - | - | -
CCOC(=O)C1CCCN(CCc2ccccc2)C1 (centres undefined) | - | - | - | - | - | -
CCc1cc2c(=O)c(-c3ccc4c(c3)OCO4)coc2c(CN(C)C)c1O | - | . | - | - | - | -
C=CCOc1ccccc1CN(C(=O)CCl)c1ccc2c(c1)OCO2 | 5.2µM | ? | . | ? | -106 | -
COC(=O)c1sccc1S(=O)(=O)N1CCN(c2cccc(C)c2)C(C)C1 (centres undefined) | . | - | - | . | . | -
CCC(C(=O)NC1CCCC1)N(C(=O)Cn1nnc(-c2ccc(C)cc2)n1)C1CCCC1 (centres undefined) | - | - | ? | - | -54 | -
CCCCC(Sc1nc2cc3c(cc2c(=O)n1CCCC(=O)NCc1ccc(OC)cc1)OCO3)C(=O)OCC (centres undefined) | . | . | . | . | . | -
C=CCc1c(C)nc(-c2ccccc2)nc1Nc1ccccc1O | - | - | - | 23µM | - | ?
O=C(c1cccs1)N1C[C@@H](O)[C@H](n2cc(-c3ccc(F)cc3)nn2)C[C@@H]1c1ccccc1 | . | - | - | . | - | -
COc1ccc(-c2cc(C(=O)Oc3ccc([N+](=O)[O-])cc3)c3ccccc3n2)cc1 | ? | - | - | 18.4µM | - | -
Cc1ccc(N(Cc2ccccc2)C(=O)c2cccc(S(=O)(=O)N3CCOCC3)c2)cc1 | - | - | - | - | - | -
Cc1ccc(-n2nnnc2SCC(=O)NNC(=O)c2ccco2)c(C)c1 | - | - | - | 20.6µM | - | -
Cc1ccc(C(C)C)c(OCc2ccc(-c3nnco3)cc2)c1 | - | ? | - | 23µM | - | -
Cc1cc2nc(-c3ccc(OCc4ccc(F)cc4)cc3)cc(C(F)(F)F)n2n1 | . | - | - | . | . | -
COc1ccccc1Nc1nnc(SCC(=O)NC(=O)Nc2ccc3c(c2)OCCO3)s1 | - | - | ? | 21µM | - | 11µM
CCC(c1nnnn1CCc1ccccc1)N(Cc1ccco1)Cc1cc2cc(C)cc(C)c2[nH]c1=O (centres undefined) | ? | - | - | ? | -52.8 | -
CCC(Cc1ccccc1)NC(=O)Cn1ncc2c3ccccc3n(Cc3ccccc3)c2c1=O (centres undefined) | . | - | ? | . | . | -
SMILES | SW480 rerep | ATXN2 expr inh | S2 tox | MCF10A rerep | IL1B secr inh | PINK1 expr mod
CN1C(=O)C(O)(CC(=O)/C=C\c2ccc3c(c2)OCO3)c2ccccc21 (centres undefined) | ? | - | ? | ? | -101 | -
Fc1ccccc1N1CCN(c2ncnc3onc(-c4cccc(Cl)c4)c23)CC1 | . | - | - | . | . | -
O=S(=O)(Nc1cccc2ccccc12)c1ccc2ccccc2c1 | . | . | . | . | . | -
CCOc1ccc(Cn2c3ccc(OC)cc3c3nc4ccccc4nc32)cc1 | - | - | - | 5.8µM | - | -
CC(C)C(=O)NCCc1nc2ccccc2n1CCc1ccccc1 | - | -[11.3 µM] | - | - | -63 | -
O=C(Nc1cccc(F)c1)Nc1cccc(Cl)c1 | ? | - | - | - | -88 | ?
O=C(NC1CCCC1)c1ccc2c(c1)N(Cc1ccc(C(F)(F)F)cc1)C(=O)c1ccccc1S2 | . | - | - | . | . | -
O=C(Nc1ccc2c(c1)CCCN2C(=O)c1cccs1)c1cccc(C(F)(F)F)c1 | . | ? | 35.5µM | . | . | -
Cc1ccc(/C=N\NC(=O)COc2ccc(C)cc2[N+](=O)[O-])cc1 | - | - | - | - | - | -
CCc1c(C#N)c(SCCC(=O)Nc2ccc(OC)cc2)nc2c1C(=O)CC(C)(C)C2 | - | - | - | - | ? | -
CCOC(=O)Cc1ccc(NC(=O)c2ccc(C(C)(C)C)cc2)cc1 | - | 2.82µM | ? | -[9.22 µM] | -56.2 | -
COc1ccc(CCNC(=O)c2ccc(Cn3c(=O)[nH]c4cc(OC)c(OC)cc4c3=O)cc2)cc1OC | . | - | - | . | . | -
COc1ccccc1OCCn1cc(/C=C(\C#N)C(=O)NCc2ccco2)c2ccccc21 | - | - | - | - | - | -
NC1=NC[C@@H](CC2CCCCC2)N1CCc1cc(C(F)(F)F)cc(C(F)(F)F)c1 | - | 20µM | 18µM | ? | -109 | -
O=C(COC(=O)/C=C/C(=O)OCC(=O)NC12CC3CC(CC(C3)C1)C2)NC12CC3CC(CC(C3)C1)C2 | 18µM | ? | . | 5.2µM | -93 | -
Cc1ccc(NC(=O)Cc2nc(COC(=O)c3c(F)cccc3Cl)cs2)cc1 | - | - | - | - | -59 | -
C[C@@H]1CN(Cc2ccc3c(c2)CN(Cc2cccn2-c2cccnc2)CCO3)C[C@H](C)O1 | . | . | - | . | . | -
CCOC(=O)c1c(NC(=O)C2C3CCC(O3)C2C(=O)O)sc(C)c1-c1ccc(F)cc1 (centres undefined) | - | - | - | - | - | -
CCOC(=O)COc1cc(C)c(Cl)cc1C(=O)c1ccn2nc(-c3ccc(OC)cc3)cc2n1 | . | - | - | . | . | -
Cc1cc(C)c2c(N)c(C(=O)c3ccc(Br)cc3)oc2n1 | 2.6µM | - | - | 23µM | - | -
Cn1c(=O)c2cc(NC(=O)Cc3ccccc3F)ccc2n1-c1ccc(C(C)(C)C)cc1 | . | - | ? | . | - | -
Cc1ccc(OCCSc2nc3ccccc3n2CC(=O)N2CCCCC2)c(C)c1 | . | ? | . | . | . | -
CNc1c2cccc(C)c2nc2c(C(=O)NCCN(C)C)cccc12 | ? | ? | . | - | -117 | -
CC(C)N(C(=O)COC(=O)c1ccccc1C(=O)c1ccc(Cl)c([N+](=O)[O-])c1)C(C)C | ? | ? | - | ? | -102 | -
COc1cc(NC(=O)c2cccs2)c(OC)cc1NC(=O)c1cccs1 | - | - | - | - | - | -
COC(=O)c1c(NC(=O)c2ccc(S(=O)(=O)N3CCCCC3C)cc2)sc2c1CCN(C(C)C)C2 (centres undefined) | . | - | . | . | . | -

Screening results (PubChem)
